Results as given in PubChem BioAssay (NCATS).
Records with an inconclusive call do not appear. Calls of active or inactive are those of the source. Calls follow the shape of the dose curve; as a rule, active = well fitted inhibition curve with a large enough effect; inconclusive = small, poorly fitted or top-dose-only effect; inactive = flat fitted curve, though single readings scatter.

Legend:
Experiment in all cases: qHTS profiling for inhibitors of Plasmodium falciparum proliferation (AID 504749); also: nearly all actives have a fitted effect of over 60% in size
Settings in all cases: P. falciparum in erythrocytes, SYBR Green DNA, 72 h; series mostly up to 28.7 µM
CP237 = test system: CP237
Procedure, shortened: (§1)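 Infected RBCs, 0.3% parasitemia/2.5% Hct final; cpd 72 h, 37 C, 5% CO2; lysis buffer with saponin/triton/SYBR Green I, o/n RT dark; FI 485/535; norm. to artemisinin (0.29 uM) and DMSO.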

CP238 = test system: CP238
Procedure, shortened: as §1

CP247 = test system: CP247
Procedure, shortened: as §1

CP250 = test system: CP250
Procedure, shortened: as §1

CP252 = test system: CP252
Procedure, shortened: as §1

CP256 = test system: CP256
Procedure, shortened: as §1

CP260 = test system: CP260
Procedure, shortened: as §1

CP262 = test system: CP262
Procedure, shortened: as §1

CP265 = test system: CP265
Procedure, shortened: as §1

CP266 = test system: CP266
Procedure, shortened: as §1

CP268 = test system: CP268
Procedure, shortened: as §1

CP269 = test system: CP269
Procedure, shortened: as §1

CP286 = test system: CP286
Procedure, shortened: as §1

CP291 = test system: CP291
Procedure, shortened: as §1

CP305 = test system: CP305
Procedure, shortened: as §1

CP315 = test system: CP315
Procedure, shortened: as §1

CP325 = test system: CP325
Procedure, shortened: as §1

CP329 = test system: CP329
Procedure, shortened: as §1

CP335 = test system: CP335
Procedure, shortened: as §1

CP297 = test system: CP297
Procedure, shortened: as §1

Measured: Potency
Potency is read from the fitted curve at half-maximal effect.

CCN(CC)CCNC(=O)c1cc(Br)c(N)cc1OC
not listed: CP297
inactive: all other assays above

O=C(O)CCNC(=O)c1ccccc1
not listed: CP266
inactive: all other assays above

CCCc1ncc(C[n+]2ccccc2C)c(N)n1
not listed: CP262 | CP335
inactive: all other assays above

O=C(Nc1ncc([N+](=O)[O-])s1)c1cccs1
not listed: CP266
inactive: all other assays above

O=C1C(O)=C(O)C(=O)C(O)=C1O
not listed: CP286 | CP297
inactive: all other assays above

Cc1ccc(S(=O)(=O)NC(=O)NC2CCCC2)cc1
not listed: CP266 | CP297
inactive: all other assays above

Cc1ccc(O)c([C@H](CCN(C(C)C)C(C)C)c2ccccc2)c1
active: CP237 5.01 µM | CP238 4.47 µM | CP247 6.31 µM | CP250 11.2 µM | CP252 6.31 µM | CP256 7.94 µM | CP260 5.01 µM | CP265 7.08 µM | CP268 8.49 µM | CP269 7.57 µM | CP286 3.98 µM | CP291 9.53 µM | CP305 7.57 µM | CP315 16.9 µM | CP325 10.7 µM | CP329 13.5 µM | CP335 5.36 µM

O=C(NC1CCN(CCc2c[nH]c3ccccc23)CC1)c1ccccc1
not listed: CP286 | CP335 | CP297
inactive: all other assays above

C/C=C/C=N/NC(=O)c1ccncc1
not listed: CP297
inactive: all other assays above

C#C[C@]1(O)CC[C@H]2[C@@H]3CCC4=Cc5oncc5C[C@]4(C)[C@H]3CC[C@@]21C
not listed: CP297
inactive: all other assays above

CC(=O)Nc1ccc(OC(=O)c2ccccc2OC(C)=O)cc1
not listed: CP266
inactive: all other assays above

CN(Cc1ccc(C(C)(C)C)cc1)Cc1cccc2ccccc12
not listed: CP286 | CP335
inactive: all other assays above

CCOCCn1c(N2CCCN(C)CC2)nc2ccccc21
active: CP237 11.2 µM
not listed: CP265 | CP266 | CP268 | CP305 | CP335 | CP297
inactive: all other assays above

O=C(O)c1ccc(S(=O)(=O)N(Cl)Cl)cc1
not listed: CP262
inactive: all other assays above

Cc1cc(-c2ccccc2)nnc1NCCN1CCOCC1
not listed: CP266 | CP291 | CP325
inactive: all other assays above
